Reference: the supplement of paper PMC6555819

system: PPARg:RXRa 90nM:30nM, anti-RXR (NR concentration 90 nM, RXRa partner concentration 30 nM); assay: PBM binding z-score (relative to random genomic background probes); higher = stronger binding; sequences stand for … in GC…GCGATTGACAGCGTAGAATGAAGG
Outline: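 Ligand-free nuclear receptor dimers were bound for 1 h to custom Agilent 4×180K protein-binding microarrays. Detection used antibodies against each partner (one per run). Binding z-scores rest on regression-normalized fluorescence, with random background probes as the reference.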

Row | Sequence | PBM binding z-score
1 | CCGACTGGGCCAAAGGTTACCATACTCAGTACGA | 10.6
2 | AGTAAAAGTTCATCTAGGTAACGTAAGATATGCT | 2.54
3 | CCTTACGGGTCACTGACAGGTTATATCATTTGGA | 2.98
4 | GCGACTGGGGCATCAGCAGCTTACCATAACTTAA | -0.198
5 | GCTGCTAGGTCAACTAATGGTCAGCTAAAGCTCG | 2.19
6 | CCTACTGGGCCACGAAGGGTCATTGATTCAGTGA | 2.58
7 | ACAGACAGGTGATGAAGGTAACTAAGGCTATCAT | 0.0556
8 | TCTTGTAGATCAAGCAGGTTGAGAAAGCCTGAGT | 1.66
9 | TCTATTAGTTGATTAGGGCGACCGAAACAGCGGA | 2.8
10 | CTACCAAGGTGAGCAAGGTCGTTGATTACTATTC | -0.252
11 | ATCGAAAGGTCGTGAGGTGGGTATACAGAAAGGC | 2.77
12 | CTCGAAAGGTCGCTTGAGGTGAGTATACGGATAA | 1.64
13 | CCTTACGGGTCAAGGCTATAGCACGGGTGGTACG | 2.99
14 | AGAATGAGGTTATTAAGATTAGGGAATTGCGGTC | 1.37
15 | TCTCGGAGGACTCGAAAGGTCAGAGCTCGACATC | 1.88
16 | ATCTCTAGGTATAGTTCAGTGAAAGATCGATAGA | 1.4
17 | CATACTAGGTCACGAAAGGTCAAAGTCGAATGAC | 8.01
18 | CCTACTGGGCCCAAGGTCATTGATTCCAATGCTC | 6.47
19 | GGAACGATGGCAAGTTGATAGCAGAGTTTGATGG | -0.709
20 | TCTTGTAGATCATAGGTTAAGAAAGCCGAAGCCT | 6.23

Row | Sequence | PBM binding z-score
21 | CGTCCAAGGTCAAAGGCCAGTGAAGAGATGACGG | 5.57
22 | TCATATAGGTAAACAAGTGAAAGTCCGTAAGTTA | 2.98
23 | CCTTACGGGTCACTGACAGGTTATAACATTTGGA | 3.38
24 | ATATGTACGTTATCGGGTCATTCAGTTTGCGCAT | 0.972
25 | CCTTCTGGGCCAAGGTCATTGATCAGTCAAAGCA | 3.57
26 | TCTATTCGTTGAAGGGCAACCGACGAGTCCGTTT | 3.2
27 | CATAGTTGGTCAGGAGGTCACACACCGGATATGA | 3.1
28 | CGTCCAAGGTCAGCAGGTCAGTGATAGCGACGTG | 3.05
29 | AACTCTAGGTAACAAGTTCAGTGAAAGAGAGGAC | 1.31
30 | CCTACTGGGCCATTCAGAGTTCATTGATCATATG | 0.782
31 | CCTACTGGTCCAAAAAGGTCATTGATGCCGATAA | 2.04
32 | AGAATGAGGTTAACATCAGGGAAACAGAATACAT | 2.46
33 | CCTACTGGGCCAAAGGTCATTAATTCCAATGCTC | 12.4
34 | TAGCCTGGGTCAGATCGGGCCAGTATACGCTATA | 0.167
35 | ACAGACAGGTGATGGAGGTAACTCAGGCTATCAT | -0.291
36 | AGAATGAGGTTATTACGATCAGGGAATTGCGGTC | 1.11
37 | TCCTGTAGATCAATAGAGGTTAAGAAAGTGCGCT | 2.39
38 | ACAGACAGGTGATGAGGGTAACTCAGGCTATCAT | -0.218
39 | GCTGCTAGGACAACTGATGGTCAGCTAAAGCTCG | -1.12
40 | ACTAGCAGGCCAAGTTTGGGTCACTCGAACAAAG | 0.14
